# Measured values from PubChem BioAssay (Tox21).
# Results filed as inconclusive are left out. Unmarked numbers belong to inactive results. Activity calls are given as the source filed them. Calls follow the shape of the full dose curve.
# Assay: qHTS assay to identify small molecule agonists or antagonists of the thyroid stimulating hormone receptor (TSHR) signaling pathway - wild type cell line counter screen (AID 1259384)
# Conditions: HEK293 wild type, cAMP HTRF counter-screen, active compounds read high; series mostly up to 92.4 µM
# From the text: U.S. Tox21 Program National Center for Advancing Translational Sciences [NCATS] NIH Chemical Genomics Center [NCGC] U.S. Environmental Protection Agency [EPA] National Institutes of Environmental Health Sciences [NIEHS] National Toxicology Program [NTP] U.S. Food and Drug Administration [FDA] Tox21 Assay Overview: TSHR is the receptor for thyrotropin (thyroid stimulating hormone or TSH), a member of the glycoprotein hormone family. TSH is released by the anterior pituitary gland and is the main regulator of thyroid gland growth and development. Upon binding circulating thyrotropin, a G-protein signal cascade activates adenylyl cyclase and […] cAMP concentration is increased. cAMP is a key second messenger involved extensively in cellular signal transduction pathways associated with the majority of G-protein coupled receptors (GPCRs). The activation of these GPCRs by neurotransmitters, lipids, nucleotides, peptides and hormones results in the activation or the inhibition of plasma membrane-bound adenylate cyclase through heterotrimeric G-proteins. A cell-based TSHR-Hek293 assay can be used to identify TSHR agonists. To eliminate the false positive compounds identified from screening a cell-based TSHR-Hek293 cell line, cAMP assay in a wild type Hek293 cells was used as a counter screening.
# Tox21 Assay Protocol Summary: Hek293 cells (wild type) were dispensed at 800 cells/4 uL/well in 1536-well white plates using a Multidrop dispenser. After the assay plates were incubated at a 37 C/5% CO2 incubator for 18 hrs, 23 nL of compounds dissolved in DMSO, positive controls or DMSO only was transferred to the assay plate by a pin tool, followed by 1 ul medium containing Ro20-1724. After 30 min of incubation at room temperature, 2.5 ul/well of cAMP-d2 and 2.5 ul/well of anti-cAMP-cryptate were added respectively into the assay plates using a Flying Reagent Dispenser. The plates were incubated at room temperature for 1 hr. The fluorescence intensity in the plates was measured using an Envision plate reader. Each test compound was measured at 15 concentrations and in triplicates.
# % is scaled to controls: 0 for no effect and ±100 for the full control effect.
SMILES,outcome,cAMP activity change
CC[N+](CC)(CC)CCOc1ccc(/C=C/c2ccccc2)cc1,inactive,
C=CCn1c(=O)n(CC=C)c(=O)n(CC=C)c1=O,inactive,
CCCCN(CCCC)CC(O)c1cc(Cl)cc2c1-c1ccc(Cl)cc1/C2=C/c1ccc(Cl)cc1 (stereo not given),inactive,
O=C1CCc2cc(OCCCCc3nnnn3C3CCCCC3)ccc2N1,inactive,
Clc1sc(Cl)c(Cl)c1Cl,inactive,
CC(=O)Oc1cc2c(s1)CCN(C(C(=O)C1CC1)c1ccccc1F)C2 (stereo not given),inactive,
CC(N=C(NC#N)Nc1ccncc1)C(C)(C)C (stereo not given),inactive,
Fc1ccc(C(c2ccc(F)cc2)N2CCNCC2)cc1,inactive,
CCC(C)(CCC(C)C)C(=O)[O][Sn]([CH3])([CH3])[O]C(=O)C(C)(CC)CCC(C)C (stereo not given),inactive,
CCCCOC(=O)CC,inactive,
FC(F)(F)c1cccc(Cl)c1,inactive,
CCCCCCCC,inactive,
Cc1ccc(N/N=c2\c(=O)cc/c(=N\Nc3ccc(S(=O)(=O)O)cc3)c2=O)c(C)c1,inactive,
Cc1ccc(C(C)C)cc2c(C)ccc1-2,inactive,
CC(=O)[C@H]1CC[C@H]2[C@@H]3CCC4=CC(=O)CC[C@]4(C)[C@H]3CC[C@]12C,inactive,
COCCOc1cc2cc(C(=O)NC3CCN(C(C)C)CC3)n(CC(=O)Nc3ccc(Cl)cn3)c2cn1,inactive,
CCC(C)[O-].CCC(C)[O-].CCOC(=O)/C=C(/C)[O-].[Al+3],inactive,
O=C1CCc2ccc(OCCCCN3CCN(c4cccc(Cl)c4Cl)CC3)cc2N1,inactive,
Cc1nc(-c2ccc(Cl)cc2)oc1COC(C)(C)C(=O)O,inactive,
NC(=O)c1cccc([N+](=O)[O-])c1,inactive,

SMILES,outcome,cAMP activity change
CCC(=O)OC(=O)CC,inactive,
Nc1nc2c(ncn2COCCO)c(=O)[nH]1,inactive,
COc1ccc(NC(=O)CC(C)=O)cc1,inactive,
CC(C)(C)NSc1nc2ccccc2s1,inactive,
CC(=O)OCC=C(C)C,inactive,
CN1CCN(Cc2cc(-c3ccc4[nH]c(=O)oc4c3)co2)[C@@H](c2ccc(F)cc2)C1,inactive,
CC(CO)Oc1ccccc1 (stereo not given),inactive,
COC(=O)C1=C(C)NC(C)=C(C(=O)OCCN2CCN(C(c3ccccc3)c3ccccc3)CC2)C1c1cccc([N+](=O)[O-])c1 (stereo not given),inactive,
OCC(F)(F)F,inactive,
COc1ccc2c(c1)c(CC(=O)OC/C=C(\C)CC/C=C(\C)CCC=C(C)C)c(C)n2C(=O)c1ccc(Cl)cc1,inactive,
CCCCCCCCCCOC(=O)c1ccccc1C(=O)OCCCCCCCC,inactive,
O=C(O)O,,-3.34% [at 8.39 µM]
CCc1ccc(Br)cc1,inactive,
Cc1cccc(C)c1NC(=O)c1ccc(N)cc1,inactive,
O=[N+]([O-])c1ccc(F)c(Cl)c1,inactive,
COc1ccc2cc1Oc1ccc(cc1)C[C@H]1c3c(cc4c(c3Oc3cc5c(cc3OC)CCN(C)[C@@H]5C2)OCO4)CCN1C,inactive,
Cc1cc(-n2nc3ccc(Cl)cc3n2)c(O)c(C(C)(C)C)c1,inactive,
Clc1ccnc(Cl)n1,inactive,
C/C=C/C=C/COC(=O)C(C)C,inactive,
C=C(CC)C(=O)c1ccc(OCC(=O)O)c(Cl)c1Cl,inactive,
